About 79,000 compounds went through this panel and 15% of them were active in at least one assay; those are over-represented in the sample as a whole. Active and inactive are the calls of the source. Rule as the data show it: active = growth inhibition above about 70%; inactive = the rest.
Assays:
[1] = NCI Yeast Anticancer Drug Screen. Data for the rad50 strain (AID 155);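 also: 0% = growth of vehicle-only cultures of the same strain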; settings: S. cerevisiae rad50 strain growth inhibition, active compounds read high
Method in brief: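 Growth of the mutant yeast was measured after compound exposure and referenced to vehicle-treated cultures.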

[2] = NCI Yeast Anticancer Drug Screen. Data for the mec2-1 strain (AID 157); settings: S. cerevisiae mec2-1 strain, active compounds read high
Method in brief: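 Mutant yeast (mec2-1) grown with compound; growth inhibition relative to vehicle control reported.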

[3] = NCI Yeast Anticancer Drug Screen. Data for the sgs1 mgt1 strain (AID 161);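 also: 0% = growth of cultures given vehicle only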; settings: S. cerevisiae sgs1 mgt1 strain, active compounds read high
Method in brief: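 Percent growth inhibition was derived by comparing compound-exposed mutant yeast with vehicle-exposed cultures. The strain carries alterations in DNA damage repair.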

[4] = NCI Yeast Anticancer Drug Screen. Data for the cln2 rad14 strain (AID 165);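 also: 0% = growth equal to vehicle treated cultures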; settings: S. cerevisiae cln2 rad14 strain, active compounds read high
Method in brief: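 Readout is yeast growth inhibition versus vehicle-treated controls, using a strain with cln2 and rad14 alterations exposed to compound.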

[5] = NCI Yeast Anticancer Drug Screen. Data for the bub3 strain (AID 167); settings: S. cerevisiae bub3 mutant strain, active compounds read high
Method in brief: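 Whole-cell yeast assay. The mutant strain was incubated with compounds, and growth inhibition was determined by comparison with vehicle-treated cells.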

[6] = NCI Yeast Anticancer Drug Screen. Data for the mlh1 rad18 strain (AID 175); settings: S. cerevisiae mlh1 rad18 strain growth inhibition, active compounds read high
Method in brief: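 Genetically defined yeast (DNA repair-deficient) exposed to compounds; growth inhibition determined relative to vehicle.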

[7] = at 5.0 µM (retest, dose inferred, filed as 0.5)
[8] = at 50.0 µM (retest, dose inferred, filed as 5.0)

Measured: growth inhibition

CN(NS(=O)(=O)c1cccc([N+](=O)[O-])c1)c1ccccc1
inactive: [1]; [7] -2% | [1]; [8] 19% | [2]; [7] 9% | [2]; [8] 6% | [3]; [7] -2% | [3]; [8] 6% | [4]; [7] 5% | [4]; [8] 16% | [5]; [7] 0% | [5]; [8] 39% | [6]; [7] -10% | [6]; [8] 41%
active: [1]; at 50.0 µM 98.7% | [2]; at 50.0 µM 98.2% | [3]; at 50.0 µM 96.5% | [4]; at 50.0 µM 95.5% | [5]; at 50.0 µM 98.8% | [6]; at 50.0 µM 98.8%

COc1ccc(/C=C/C(C(=O)O)C(=O)O)cc1
active: [1]; at 50.0 µM 82.7% | [2]; [8] 84% | [2]; at 50.0 µM 76% | [3]; at 50.0 µM 76% | [5]; [8] 88% | [5]; at 50.0 µM 82.5% | [6]; [8] 89% | [6]; at 50.0 µM 78%
inactive: [1]; [7] 19% | [1]; [8] 65% | [2]; [7] -20% | [3]; [7] 6% | [3]; [8] 59% | [4]; [7] 37% | [4]; [8] 47% | [4]; at 50.0 µM 44.4% | [5]; [7] 14% | [6]; [7] -4%

COC(=O)/C=C/c1c2ccccc2cc2ccccc12
active: [6]; at 50.0 µM 75.3%
inactive: [1]; [7] 11% | [1]; [8] 28% | [1]; at 50.0 µM 14.8% | [2]; [7] 13% | [2]; [8] 39% | [2]; at 50.0 µM 25.2% | [3]; [7] 18% | [3]; [8] 46% | [3]; at 50.0 µM 64.3% | [4]; [7] 8% | [4]; [8] 24% | [4]; at 50.0 µM 39.8% | [5]; [7] 9% | [5]; [8] 28% | [5]; at 50.0 µM 37% | [6]; [7] 6% | [6]; [8] 36%

CN1/C(=C/C=C/C(I)=C/C=C/C2=[N+](C)c3ccccc3C2(C)C)C(C)(C)c2ccccc21
inactive: [1]; [7] 1% | [1]; at 50.0 µM 60.5% | [2]; [7] 8% | [2]; at 50.0 µM 50.1% | [3]; [7] -4% | [4]; [7] 8% | [5]; [7] -2% | [6]; [7] -1%
active: [1]; [8] 88% | [2]; [8] 89% | [3]; [8] 92% | [3]; at 50.0 µM 80.6% | [4]; [8] 71% | [4]; at 50.0 µM 79.4% | [5]; [8] 89% | [5]; at 50.0 µM 76.3% | [6]; [8] 89% | [6]; at 50.0 µM 84.7%

c1ccc(COc2ccc(C[P+](c3ccccc3)(c3ccccc3)c3ccccc3)cc2)cc1
active: [1]; [7] 97% | [1]; [8] 100% | [1]; at 50.0 µM 99.3% | [2]; [7] 98% | [2]; [8] 100% | [2]; at 50.0 µM 99.5% | [3]; [7] 99% | [3]; [8] 100% | [3]; at 50.0 µM 99.7% | [4]; [7] 98% | [4]; [8] 98% | [4]; at 50.0 µM 99.6% | [5]; [7] 99% | [5]; [8] 99% | [5]; at 50.0 µM 99.5% | [6]; [7] 99% | [6]; [8] 99% | [6]; at 50.0 µM 99.3%

CCN(CC)CCCNc1c2c(Cl)cc(Cl)cc2nc2nc(=O)[nH]c(C)c12
inactive: [1]; [7] 9% | [1]; [8] 12% | [1]; at 50.0 µM 8.75% | [2]; [7] 8% | [2]; [8] 16% | [2]; at 50.0 µM 0.9% | [3]; [7] -28% | [3]; [8] 6% | [3]; at 50.0 µM 8.8% | [4]; [7] -13% | [4]; [8] 4% | [4]; at 50.0 µM 39% | [5]; [7] -19% | [5]; [8] 8% | [5]; at 50.0 µM 34.5% | [6]; [7] 7% | [6]; [8] 17% | [6]; at 50.0 µM 42.2%

NNc1ncc2c(n1)-c1ccccc1OC2
inactive: [1]; [7] 23% | [1]; [8] 49% | [1]; at 50.0 µM 47.3% | [2]; [7] 6% | [2]; [8] 38% | [2]; at 50.0 µM 18.8% | [3]; [7] 14% | [3]; [8] 28% | [3]; at 50.0 µM 24.1% | [4]; [7] 21% | [4]; [8] 33% | [4]; at 50.0 µM 4.1% | [5]; [7] 12% | [5]; [8] 40% | [5]; at 50.0 µM -1.1% | [6]; [7] 13% | [6]; [8] 53%
active: [6]; at 50.0 µM 89.8%

COc1cc(O)c2c(=O)c3cccc(C)c3[nH]c2c1
active: [1]; [8] 73% | [6]; at 50.0 µM 70%
inactive: [1]; [7] 8% | [1]; at 50.0 µM 2.6% | [2]; [7] -17% | [2]; [8] 28% | [2]; at 50.0 µM 54.9% | [3]; [7] 3% | [3]; [8] 41% | [3]; at 50.0 µM 46.1% | [4]; [7] 14% | [4]; [8] 37% | [4]; at 50.0 µM 49.4% | [5]; [7] 2% | [5]; [8] 54% | [5]; at 50.0 µM 62.6% | [6]; [7] 2% | [6]; [8] 54%

N#CC1C(=O)NC(=O)C(C#N)C1c1ccc(Cl)c(Cl)c1 (stereo not given)
inactive: [1]; [7] -1% | [1]; [8] 42% | [2]; [7] -1% | [2]; [8] 35% | [2]; at 50.0 µM 39.5% | [3]; [7] 1% | [3]; [8] 26% | [3]; at 50.0 µM 57.5% | [4]; [7] -7% | [4]; [8] -2% | [4]; at 50.0 µM 21.9% | [5]; [7] -8% | [5]; [8] 34% | [5]; at 50.0 µM 58.3% | [6]; [7] -2% | [6]; [8] 53% | [6]; at 50.0 µM 63.4%
active: [1]; at 50.0 µM 89.2%

O=C1CCC(c2ccccc2)=NN1c1nc2ccccc2s1
active: [1]; [8] 90% | [1]; at 50.0 µM 98.3% | [2]; [8] 79% | [2]; at 50.0 µM 99.2% | [3]; [8] 85% | [3]; at 50.0 µM 99.2% | [4]; [8] 83% | [4]; at 50.0 µM 99% | [5]; [8] 95% | [5]; at 50.0 µM 99.3% | [6]; [8] 93% | [6]; at 50.0 µM 99.5%
inactive: [1]; [7] 5% | [2]; [7] -3% | [3]; [7] 0% | [4]; [7] -3% | [5]; [7] -6% | [6]; [7] 4%
